From PubChem BioAssay (Tox21)
Values joined by “and” are separate entries in the source; they are usually repeats but may differ in a detail not shown here. Equal values may be shown once. Records with an inconclusive call do not appear. Entries that show only a call come without a potency. A structure can be active in one record and inactive in another. Active and inactive are the calls of the source. Calls come from the whole dose curve; as a rule, active = well fitted curve in the direction sought with a large enough effect in the repeat runs; inconclusive = weak or mixed curves; inactive = no such curve, though single readings can be large; an effect the other way counts as inactive or inconclusive.

test: qHTS assay to identify small molecule agonists of the sonic hedgehog signaling (Shh) pathway - cell viability counter screen (AID 1259366); conditions: NIH/3T3 Gli1-Luc viability, CellTiter-Fluor, 24 h; series mostly up to 92.4 µM; note: nearly all actives have a fitted effect of over 50% in size
Summary of the method: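 Cells are plated at 2,000 per well and left 4hr at 37C, 5% CO2 before compound addition. After 23hr of treatment, CellTiter-Fluor reagent is added for 1hr at 37C and fluorescence is measured.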
Potency is the fitted concentration of half-maximal effect.

SMILES	Potency
NC(=S)Nc1ccccc1	inactive
O=S(=O)(Oc1ccc(Cl)cc1)c1ccc(Cl)cc1	inactive
CN(C)C(=O)Nc1ccc(Cl)cc1	inactive
c1ccc(-c2cccc(-c3ccccc3)c2)cc1	inactive
C1=Cc2cccc3cccc1c23	inactive
COC(=O)c1sccc1S(=O)(=O)NC(=O)Nc1nc(C)nc(OC)n1	inactive
Oc1cc(Cl)c(Cl)cc1Cl	inactive
c1nc[nH]n1	inactive
CCCCCCCCC(=O)NCc1ccc(O)c(OC)c1	inactive
C=CCN(CC=C)C(=O)C(Cl)Cl	inactive
CCC(C)(c1ccc(O)cc1)c1ccc(O)cc1	inactive
NCc1cccnc1	inactive
CCOc1cc(C=O)ccc1O	inactive
CCN(N=O)C(N)=O	inactive
O=C1C=CC(=O)C=C1	inactive
CCCCCc1cc(O)cc(O)c1	inactive and 30.6 µM (active)

SMILES	Potency
CNC(=O)Oc1cccc2c1OC(C)(C)O2	inactive
N[C@@H](Cc1ccc(N(CCCl)CCCl)cc1)C(=O)O	inactive
Oc1cc(Cl)ccc1Oc1ccc(Cl)cc1Cl	31.4 µM (active) and inactive
O=c1oc2ccccc2c(O)c1C(CC(O)c1ccc(-c2ccc(Br)cc2)cc1)c1ccccc1 (stereo not drawn)	inactive
Nc1cccnc1	inactive
C#C[C@]1(O)CC[C@H]2[C@@H]3CCC4=CC(=O)CC[C@]4(C)[C@H]3CC[C@@]21C	inactive
C[C@]12CCC(=O)C(O)=C1CC[C@@H]1[C@@H]2CC[C@]2(C)C(=O)CC[C@@H]12	inactive
Cc1ccccc1[N+](=O)[O-]	inactive
O=P(O)(O)CCCl	inactive
c1ccc(N=Nc2ccccc2)cc1	inactive
CCN(CC)N=O	inactive
S=C1NCCN1	inactive
CC(O)CCO (stereo not drawn)	inactive
O=Cc1ccco1	inactive
CCCCCCOC(=O)c1ccccc1C(=O)OCCCCCC	inactive
ClC1C(Cl)C(Cl)C(Cl)C(Cl)C1Cl (stereo not drawn)	inactive

test: qHTS assay to identify small molecule antagonists of the sonic hedgehog signaling (Shh) pathway - cell viability counter screen (AID 1259367); conditions: NIH/3T3 Gli1-Luc viability, CellTiter-Fluor, 24 h; series mostly up to 92.4 µM; note: nearly all actives have a fitted effect of over 55% in size
Summary of the method: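 Cytotoxicity was assessed in parallel with Shh reporter activity by measuring live-cell protease fluorescence (CellTiter-Fluor) in NIH/3T3 cells stably carrying Gli1-Luc, treated with compound under conditioned medium stimulation for 23 hr plus 1 hr reagent incubation.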

SMILES	Potency
O=C(CCl)c1ccccc1	inactive
CCOP(=S)(OCC)O/N=C(\C#N)c1ccccc1	inactive
NC(=S)Nc1ccccc1	inactive
O=S(=O)(Oc1ccc(Cl)cc1)c1ccc(Cl)cc1	inactive
CN(C)C(=O)Nc1ccc(Cl)cc1	inactive
c1ccc(-c2cccc(-c3ccccc3)c2)cc1	inactive
C1=Cc2cccc3cccc1c23	inactive
COC(=O)c1sccc1S(=O)(=O)NC(=O)Nc1nc(C)nc(OC)n1	inactive
Oc1cc(Cl)c(Cl)cc1Cl	inactive
c1nc[nH]n1	inactive
Nc1ccc(Cl)c(Cl)c1	inactive
CCCCCCCCC(=O)NCc1ccc(O)c(OC)c1	inactive
C=CCN(CC=C)C(=O)C(Cl)Cl	inactive
CCC(C)(c1ccc(O)cc1)c1ccc(O)cc1	inactive
NCc1cccnc1	inactive
CCOc1cc(C=O)ccc1O	inactive
CCN(N=O)C(N)=O	inactive
O=C1C=CC(=O)C=C1	inactive

SMILES	Potency
CCCCCc1cc(O)cc(O)c1	30.6 µM (active)
CNC(=O)Oc1cccc2c1OC(C)(C)O2	inactive
Oc1cc(Cl)ccc1Oc1ccc(Cl)cc1Cl	31.4 µM (active) and inactive
O=c1oc2ccccc2c(O)c1C(CC(O)c1ccc(-c2ccc(Br)cc2)cc1)c1ccccc1 (stereo not drawn)	inactive
Nc1cccnc1	inactive
C#C[C@]1(O)CC[C@H]2[C@@H]3CCC4=CC(=O)CC[C@]4(C)[C@H]3CC[C@@]21C	inactive
C[C@]12CCC(=O)C(O)=C1CC[C@@H]1[C@@H]2CC[C@]2(C)C(=O)CC[C@@H]12	inactive
Cc1ccccc1[N+](=O)[O-]	inactive
O=P(O)(O)CCCl	inactive
c1ccc(N=Nc2ccccc2)cc1	inactive
COc1ccc(C(CN(C)C)C2(O)CCCCC2)cc1 (stereo not drawn)	inactive
CCN(CC)N=O	inactive
S=C1NCCN1	inactive
CC(O)CCO (stereo not drawn)	inactive
O=Cc1ccco1	inactive
CCCCCCOC(=O)c1ccccc1C(=O)OCCCCCC	inactive
ClC1C(Cl)C(Cl)C(Cl)C(Cl)C1Cl (stereo not drawn)	inactive
C[C@]12CCC(=O)C[C@@H]1CC[C@@H]1[C@@H]2CC[C@]2(C)[C@@H](O)CC[C@@H]12	inactive
